Experimental findings from PubChem BioAssay (NCI) are described below.

Each structure is given as a SMILES string. About 83,000 compounds went through this panel and 20% of them were active in at least one assay; those are over-represented in the sample as a whole.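 Each cell line was grown in a 96-well plate and treated with one concentration of compound for 48 hours. Values below 10 were considered active.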 Values without a mark were called inactive. Active and inactive are the calls of the source.

Some test systems named below: DU-145 prostate; MALME-3M melanoma; MDA-MB-231 breast; RXF 393 renal; SF-268 CNS; SF-295 CNS; SF-539 CNS; UACC-257 melanoma; M14 melanoma; HCT-15 colon; HT29 colon; SNB-75 CNS; SNB-19 CNS; U251 CNS; PC-3 prostate; UACC-62 melanoma; LOX IMVI melanoma; SK-MEL-28 melanoma; K-562 leukemia; SK-MEL-5 melanoma.
Assay in all cases: NCI-60 one-dose screen, 48 h (100 = growth as untreated, 0 = no growth, -100 = all killed)
What all share (conditions): 10 µM unless noted

Consider `COc1cccc(NC(=O)c2sc3nc(C)c(C(C)=O)cc3c2N)c1`, for which the growth with DU-145 prostate was 23.3%; in the experiment on MALME-3M melanoma, 71.2%; in the experiment on MDA-MB-231 breast, 58.5%; with RXF 393 renal, 51.6%; with SF-268 CNS, 69.8%; in the experiment with SF-295 CNS it was 29.9%. In addition, the growth in the experiment with SF-539 CNS was 32%; in the experiment on UACC-257 melanoma, 60.1%; with M14 melanoma, 23.7%; in the experiment on HCT-15 colon, 35.9%; in the experiment on HT29 colon it was 38.7%; in the experiment with SNB-75 CNS, 22.7%. Besides, the growth in the experiment on SNB-19 CNS was 40.2%; with U251 CNS, 33.7%; in the experiment with PC-3 prostate, 47.8%; in the experiment on UACC-62 melanoma, 26.7%; in the experiment on LOX IMVI melanoma it was 47.2%; with SK-MEL-28 melanoma it was 71%.

Regarding `CN1C(=O)C2(SCC(C(=O)NCc3ccccc3)N2C(=O)C2CCCCC2)c2ccccc21` (stereo not drawn), the growth was 98% in the experiment on DU-145 prostate; 94.1% with MALME-3M melanoma; 117% with MDA-MB-231 breast; 119% with RXF 393 renal; 83.3% in the experiment with SF-268 CNS; 100% with SF-295 CNS. Besides, the growth with SF-539 CNS was 123%; in the experiment with UACC-257 melanoma, 106%; with M14 melanoma, 87.3%; in the experiment on HCT-15 colon, 99.2%; in the experiment with HT29 colon it was 102%; in the experiment with SNB-75 CNS, 47.2%. The growth with SNB-19 CNS was 98.5%; with U251 CNS, 98.3%; in the experiment with PC-3 prostate, 82.8%; in the experiment with UACC-62 melanoma it was 93.4%; with LOX IMVI melanoma, 91.6%; with SK-MEL-28 melanoma, 113%.

Regarding `O=C(COc1ccc(/C=C2\CSc3ccccc3C2=O)cc1)Nc1nccs1`, the growth was 130% with DU-145 prostate; -14.2% (active) in the experiment on K-562 leukemia; 77.8% in the experiment on MALME-3M melanoma; 95.6% in the experiment with MDA-MB-231 breast; 99.6% in the experiment on SF-268 CNS; 118% in the experiment with SF-295 CNS. The growth in the experiment on SF-539 CNS was 111%; with UACC-257 melanoma, 97.3%; in the experiment with M14 melanoma it was 89.6%; with HCT-15 colon, 84.6%; in the experiment with HT29 colon, 74.7%; in the experiment with SNB-75 CNS, 87.8%. The growth with SNB-19 CNS is 82.1%; in the experiment with U251 CNS, 83%; in the experiment on SK-MEL-5 melanoma, 142%; in the experiment with UACC-62 melanoma, 85.5%; with LOX IMVI melanoma, -28.3% (active); with SK-MEL-28 melanoma, 124%.

In the case of `COc1cc(-c2nn(-c3ccc(C)cc3)cc2C(=O)O)ccc1O`, the growth is 109% with DU-145 prostate; 90% in the experiment with MALME-3M melanoma; 91.7% in the experiment with MDA-MB-231 breast; 125% in the experiment with RXF 393 renal; 90.4% with SF-268 CNS; 97.9% with SF-295 CNS. Also, the growth in the experiment on SF-539 CNS was 101%; with UACC-257 melanoma it was 105%; in the experiment on M14 melanoma, 96.8%; in the experiment on HCT-15 colon, 99.4%; in the experiment with HT29 colon, 107%; with SNB-75 CNS it was 87.5%. Also, the growth in the experiment with SNB-19 CNS is 97.7%; in the experiment on U251 CNS, 108%; in the experiment on PC-3 prostate, 91%; with UACC-62 melanoma, 96.1%; in the experiment on LOX IMVI melanoma it was 86%; in the experiment with SK-MEL-28 melanoma it was 104%.

For the compound `Cc1cc(N[C@@H]2CCC[C@H](Nc3ccnc4cc(Cl)ccc34)C2)nc(N2CCCCCC2)n1`, the growth in the experiment on DU-145 prostate was -6.21% (active); with MALME-3M melanoma, -86.4% (active); in the experiment with MDA-MB-231 breast, -85.8% (active); with RXF 393 renal, -80.6% (active); in the experiment on SF-268 CNS, -66.2% (active); in the experiment on SF-295 CNS it was -76.1% (active). In addition, the growth was -93% (active) with SF-539 CNS; -76.5% (active) in the experiment with UACC-257 melanoma; -89.2% (active) in the experiment on M14 melanoma; -73.2% (active) in the experiment on HCT-15 colon; -59.9% (active) with HT29 colon; -83.7% (active) in the experiment with SNB-75 CNS. Besides, the growth in the experiment with SNB-19 CNS is -22.2% (active); with U251 CNS, -92.6% (active); in the experiment with PC-3 prostate, -67.7% (active); with UACC-62 melanoma, -90.2% (active); in the experiment with LOX IMVI melanoma, -86.3% (active); with SK-MEL-28 melanoma it was -80.3% (active).

In the case of `CS(=O)(=O)c1ccc(-n2nc(-c3ccc(Br)cc3)c3ccccc3c2=O)cc1`, the growth with DU-145 prostate is 99.2%; with K-562 leukemia, 90.9%; in the experiment with MDA-MB-231 breast, 90.1%; in the experiment on RXF 393 renal it was 97.1%; with SF-268 CNS it was 95%; in the experiment with SF-295 CNS, 94%. For the same compound, the growth is 96.2% in the experiment with SF-539 CNS; 97.3% with UACC-257 melanoma; 107% in the experiment on M14 melanoma; 93.4% with HCT-15 colon; 101% in the experiment on HT29 colon; 70.5% in the experiment on SNB-75 CNS. Also, the growth was 92.5% in the experiment on SNB-19 CNS; 97.1% in the experiment with U251 CNS; 89.3% in the experiment on PC-3 prostate; 97% in the experiment on UACC-62 melanoma; 113% in the experiment on SK-MEL-28 melanoma.

For the compound `COc1cc(C)c(C2C(C#N)=C(N)Oc3n[nH]c(-c4cccs4)c32)cc1C(C)C` (stereo not drawn), the growth with DU-145 prostate is 108%; in the experiment on MALME-3M melanoma, 121%; in the experiment on MDA-MB-231 breast, 107%; with RXF 393 renal it was 99.5%; in the experiment on SF-268 CNS it was 101%; in the experiment with SF-295 CNS, 101%. The growth was 104% in the experiment with SF-539 CNS; 90.4% in the experiment on UACC-257 melanoma; 105% with M14 melanoma; 96.2% with HCT-15 colon; 98.9% in the experiment on HT29 colon; 86.8% in the experiment with SNB-75 CNS. Besides, the growth in the experiment on SNB-19 CNS is 103%; in the experiment with U251 CNS, 90.2%; in the experiment with PC-3 prostate, 95.3%; in the experiment with UACC-62 melanoma, 96.1%; with LOX IMVI melanoma, 98.6%; with SK-MEL-28 melanoma it was 112%.

Turning to `CC(C)c1c(C(=O)c2ccccc2)c(-c2ccccc2)c(-c2ccc(F)cc2)n1CC[C@@H](O)C[C@@H](O)CC(=O)O`, the growth in the experiment with DU-145 prostate was 105%; in the experiment with K-562 leukemia it was 71.3%; with MALME-3M melanoma it was 85.2%; in the experiment with RXF 393 renal, 36.6%; in the experiment on SF-268 CNS, 34.7%; in the experiment on SF-295 CNS it was 30.7%. For the same compound, the growth in the experiment on SF-539 CNS was 80%; in the experiment with UACC-257 melanoma, 83.8%; with M14 melanoma, 63.8%; in the experiment with HCT-15 colon it was 47.5%; with HT29 colon, 106%; in the experiment with SNB-19 CNS, 57.4%. Also, the growth with PC-3 prostate was 37%; in the experiment on UACC-62 melanoma, 16.6%; in the experiment with SK-MEL-28 melanoma, 65.4%.

With `O=C(COc1cccc(/C=C2\COc3ccc(Cl)cc3C2=O)c1)c1ccc(Cl)cc1`, the growth in the experiment on DU-145 prostate is 124%; in the experiment on K-562 leukemia, 13.1%; with MALME-3M melanoma, 77.5%; in the experiment with MDA-MB-231 breast, 67.8%; in the experiment with SF-268 CNS, 94.4%; in the experiment with SF-295 CNS it was 120%. Moreover, the growth is 87% in the experiment on SF-539 CNS; 104% in the experiment on UACC-257 melanoma; 82.4% with M14 melanoma; 82% in the experiment on HCT-15 colon; 97.7% in the experiment on HT29 colon; 67.8% with SNB-75 CNS. The growth in the experiment with SNB-19 CNS is 90.5%; in the experiment with U251 CNS it was 87.5%; in the experiment on SK-MEL-5 melanoma it was 94.3%; in the experiment with UACC-62 melanoma it was 80.9%; in the experiment with LOX IMVI melanoma, 76.1%; in the experiment with SK-MEL-28 melanoma, 119%.
